# PubChem BioAssay (NCATS)
# Results filed as inconclusive are left out. Entries that show only a call come without a potency. The source made the active and inactive calls. Unless noted, the call rests on the fitted dose curve; in most records, active means well fitted curve in the direction sought with a large enough effect; inconclusive means small, poorly fitted or top-dose-only effect, or another doubt; inactive means no such curve, though single readings can be large; an effect the other way counts as inactive or inconclusive.
# Assays:
# [1] = Nrf2 qHTS screen for inhibitors: Validation (AID 493153; active means well fitted inhibition curve with a large enough effect in the main read-out, with a control signal flat, not every such curve was filed as active); conditions: viability change: measured here: cytotoxicity max response
# Procedure, shortened: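 A549 cells carrying an ARE-driven firefly luciferase reporter, in 5% FBS OPTI-MEM, were treated with compounds in concentration-response for 18-24 h at 37°C. Viability was read by CellTiter-Fluor fluorescence, then Nrf2 activity by luciferase luminescence.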
# [2] = target: Galactokinase (Homo sapiens) (UniProt P51570); experiment: qHTS Validation Assay for Inhibitors of Human Galactokinase (GALK) (AID 493189)
# Procedure, shortened: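 Enzyme activity is inferred from ATP consumption: human GALK phosphorylates galactose (100 uM) using 35 uM ATP for 1 h at room temperature, and luciferase-based Kinase-Glo Plus reports unconsumed ATP.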
# [3] = Validation screen for small molecules that induce DNA re-replication in SW480 colon adenocarcinoma cells (AID 504364)
# Procedure, shortened: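 SW480 cells seeded at 250 per well were exposed to compound or DMSO for 48 hr at 37 C, 5% CO2, then stained with Hoechst for 40 min. DNA content per nucleus was imaged (405 nm ex, 500-530 nm em).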
# [4] = target: Peptidyl-prolyl cis-trans isomerase NIMA-interacting 1 (Homo sapiens) (UniProt Q13526); experiment: qHTS Validation Assay to Find Inhibitors of Pin1 (AID 504536; active means well fitted inhibition curve with a large enough effect in the polarisation, with a control signal flat, not every such curve was filed as active; the % refers to the polarisation)
# Chain of Peptidyl-prolyl cis-trans isomerase NIMA-interacting 1 (Homo sapiens) (Q13526 whole entry, looked up): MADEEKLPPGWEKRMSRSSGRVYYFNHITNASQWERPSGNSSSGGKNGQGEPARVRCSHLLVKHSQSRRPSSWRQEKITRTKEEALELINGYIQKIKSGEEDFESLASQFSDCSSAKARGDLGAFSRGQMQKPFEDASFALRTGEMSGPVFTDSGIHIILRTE
# Procedure, shortened: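 Fluorescence polarization competition: compounds (titration) displace HiFluor-488-labeled Pin1-1b peptide from Pin1 (0.3 uM final) in pH 7.5 HEPES buffer with DTT, 10 min at room temperature; %Activity normalized to no-enzyme wells, curves fitted.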
# [5] = target: Ubiquitin carboxyl-terminal hydrolase 1 (Homo sapiens) (UniProt O94782); experiment: Inhibitors of USP1/UAF1: Pilot qHTS (AID 504865);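 further: rhodamine fluorescence freed from ubiquitin-rhodamine substrate followed over time; top concentration of the series differs between compounds; nearly all actives have a fitted effect of over 35% in size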
# Chain of Ubiquitin carboxyl-terminal hydrolase 1 (Homo sapiens) (O94782 whole entry, looked up): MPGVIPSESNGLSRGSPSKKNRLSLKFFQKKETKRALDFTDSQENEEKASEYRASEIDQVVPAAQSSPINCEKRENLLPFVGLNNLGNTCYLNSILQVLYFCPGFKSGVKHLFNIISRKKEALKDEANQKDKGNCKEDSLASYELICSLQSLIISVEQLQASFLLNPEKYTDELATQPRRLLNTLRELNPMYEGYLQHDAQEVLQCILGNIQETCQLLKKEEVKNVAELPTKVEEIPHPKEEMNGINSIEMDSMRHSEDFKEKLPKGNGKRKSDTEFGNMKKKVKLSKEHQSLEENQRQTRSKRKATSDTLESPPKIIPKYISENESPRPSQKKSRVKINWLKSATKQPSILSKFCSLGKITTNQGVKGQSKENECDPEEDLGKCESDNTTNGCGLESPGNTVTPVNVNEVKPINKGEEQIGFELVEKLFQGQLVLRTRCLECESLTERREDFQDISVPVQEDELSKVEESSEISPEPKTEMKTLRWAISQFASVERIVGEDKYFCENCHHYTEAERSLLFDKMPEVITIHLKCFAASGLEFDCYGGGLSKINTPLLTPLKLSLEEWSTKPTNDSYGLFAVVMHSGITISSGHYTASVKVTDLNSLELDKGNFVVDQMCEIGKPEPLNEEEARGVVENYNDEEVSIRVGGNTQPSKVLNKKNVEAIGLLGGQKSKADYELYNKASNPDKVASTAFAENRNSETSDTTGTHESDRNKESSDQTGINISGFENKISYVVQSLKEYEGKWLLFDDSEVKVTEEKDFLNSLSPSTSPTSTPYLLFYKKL
# Procedure, shortened: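 Enzyme-free wells gave the negative control, while test wells held 1nM USP1/UAF1 preincubated with compound for 15 min at room temperature. Ub-Rho at 150nM final started the reaction, and fluorescence at 480/540 nm was recorded kinetically.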
# [6] = qHTS for Inhibitors of ATXN expression: Validation of Cytotoxic Assay (AID 588349)
# Procedure, shortened: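 HEK293 cells were dosed with titrated compounds for 72 hr at 37 degrees C. Viability was read by CellTiter Glo luminescence, with intracellular ATP as the marker of cell survival.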
# [7] = qHTS for Inhibitors of ATXN expression: Validation (AID 588378); further: series mostly up to about 57 µM; nearly all actives have a fitted effect of over 75% in size
# Procedure, shortened: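 After a 2 h attachment and 24 h compound incubation, HEK293-ATXN2-FFLuc wells are read for fluorescence at 405 nm excitation/525 nm emission as a viability measure, then for Bright-Glo luminescence reflecting ATXN2 expression.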
# [8] = target: Voltage-gated inwardly rectifying potassium channel KCNH2 (Homo sapiens) (UniProt Q12809); experiment: qHTS Assay for Small Molecule Inhibitors of the Human hERG Channel Activity (AID 588834);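 further: top concentration of the series differs between compounds; lower thallium flux fluorescence means stronger hERG block; nearly all actives have a fitted effect of over 50% in size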
# Chain of Voltage-gated inwardly rectifying potassium channel KCNH2 (Homo sapiens) (Q12809 whole entry, looked up): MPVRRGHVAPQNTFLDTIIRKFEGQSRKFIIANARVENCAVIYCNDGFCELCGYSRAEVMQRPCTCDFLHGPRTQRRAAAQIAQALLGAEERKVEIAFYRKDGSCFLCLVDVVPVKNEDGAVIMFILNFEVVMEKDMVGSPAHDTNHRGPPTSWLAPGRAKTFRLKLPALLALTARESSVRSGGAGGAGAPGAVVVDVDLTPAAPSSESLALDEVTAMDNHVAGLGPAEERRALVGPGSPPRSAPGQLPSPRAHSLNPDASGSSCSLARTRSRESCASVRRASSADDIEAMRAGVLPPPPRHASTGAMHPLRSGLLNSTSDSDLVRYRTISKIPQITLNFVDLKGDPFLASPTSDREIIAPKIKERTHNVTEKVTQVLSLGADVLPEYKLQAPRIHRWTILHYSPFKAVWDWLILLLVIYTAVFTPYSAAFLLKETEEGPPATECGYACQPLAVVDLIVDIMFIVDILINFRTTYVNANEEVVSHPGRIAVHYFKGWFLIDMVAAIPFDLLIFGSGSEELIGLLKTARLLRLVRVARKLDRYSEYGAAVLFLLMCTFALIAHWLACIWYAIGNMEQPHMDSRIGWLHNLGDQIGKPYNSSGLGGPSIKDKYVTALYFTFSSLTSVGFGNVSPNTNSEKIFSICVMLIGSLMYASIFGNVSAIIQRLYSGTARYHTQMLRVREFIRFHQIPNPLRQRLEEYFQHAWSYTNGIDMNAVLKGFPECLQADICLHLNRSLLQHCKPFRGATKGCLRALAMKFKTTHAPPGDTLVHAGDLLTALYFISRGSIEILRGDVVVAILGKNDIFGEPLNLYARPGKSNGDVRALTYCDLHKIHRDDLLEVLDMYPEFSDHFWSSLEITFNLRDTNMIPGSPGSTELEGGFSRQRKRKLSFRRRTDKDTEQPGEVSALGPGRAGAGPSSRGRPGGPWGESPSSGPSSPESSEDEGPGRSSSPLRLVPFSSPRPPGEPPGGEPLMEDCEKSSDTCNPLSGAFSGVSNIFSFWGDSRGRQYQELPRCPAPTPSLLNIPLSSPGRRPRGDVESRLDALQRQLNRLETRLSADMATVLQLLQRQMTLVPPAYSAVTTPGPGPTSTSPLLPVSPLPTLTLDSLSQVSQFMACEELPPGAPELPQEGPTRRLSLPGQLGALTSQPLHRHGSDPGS
# Procedure, shortened: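 Blockade is seen as reduced FluxOR thallium-flux fluorescence in U2OS cells expressing hERG from a BacMam construct, in Opti-MEM with 2% FCS. Concentration-response data fitted to the Hill equation for AC50.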
# [9] = target: Glutaminase kidney isoform, mitochondrial (Homo sapiens) (UniProt O94925); experiment: qHTS for Inhibitors of Glutaminase (GLS): LOPAC Validation (AID 624146);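 further: glutamate product detected by oxidase and peroxidase coupled Amplex red fluorescence gain; series mostly up to about 46 µM; nearly all actives have a fitted effect of over 60% in size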
# Chain of Glutaminase kidney isoform, mitochondrial (Homo sapiens) (O94925 whole entry, looked up, canonical isoform): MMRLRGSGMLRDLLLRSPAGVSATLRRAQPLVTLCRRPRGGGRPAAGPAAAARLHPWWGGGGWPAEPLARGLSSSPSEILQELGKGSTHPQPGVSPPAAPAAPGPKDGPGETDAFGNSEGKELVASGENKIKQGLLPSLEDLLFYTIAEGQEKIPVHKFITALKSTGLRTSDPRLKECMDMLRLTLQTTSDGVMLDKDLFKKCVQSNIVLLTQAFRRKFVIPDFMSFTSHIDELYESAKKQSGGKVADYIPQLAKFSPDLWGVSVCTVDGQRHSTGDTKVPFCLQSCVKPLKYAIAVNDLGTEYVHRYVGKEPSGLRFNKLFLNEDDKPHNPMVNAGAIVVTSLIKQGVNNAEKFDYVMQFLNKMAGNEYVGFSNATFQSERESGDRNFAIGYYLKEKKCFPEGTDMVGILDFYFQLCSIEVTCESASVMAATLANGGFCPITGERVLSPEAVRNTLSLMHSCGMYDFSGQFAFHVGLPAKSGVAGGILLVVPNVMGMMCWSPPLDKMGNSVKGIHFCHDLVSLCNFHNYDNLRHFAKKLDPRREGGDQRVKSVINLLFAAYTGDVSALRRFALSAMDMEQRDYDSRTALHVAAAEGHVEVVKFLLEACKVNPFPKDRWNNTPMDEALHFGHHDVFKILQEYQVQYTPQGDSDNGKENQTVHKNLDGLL
# Procedure, shortened: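 Compounds were pin-transferred onto hKGA, after which L-glutamine (1 mM solution) and a detection mix of glutamate oxidase, HRP and Amplex Red were added. Initial and 30 min RT fluorescence reads were collected.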
# [10] = qHTS of Trypanosoma Brucei Inhibitors: LOPAC Validation (AID 624147)
# Procedure, shortened: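 Luminescent Kinase-Glo Plus end-point after 45 min room-temperature reaction of T. brucei pyruvate kinase started with 130 uM ADP (final). Buffer TEA 50 mM pH 7.2 with KCl, MgCl2, BSA, Tween-20; titration-based qHTS with fitted concentration-effect curves.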
# [11] = target: Glucagon-like peptide 1 receptor (Homo sapiens) (UniProt P43220); experiment: qHTS of GLP-1 Receptor Agonists: LOPAC Validation (AID 624148);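 further: higher luminescence signal means agonism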
# Chain of Glucagon-like peptide 1 receptor (Homo sapiens) (P43220 whole entry, looked up): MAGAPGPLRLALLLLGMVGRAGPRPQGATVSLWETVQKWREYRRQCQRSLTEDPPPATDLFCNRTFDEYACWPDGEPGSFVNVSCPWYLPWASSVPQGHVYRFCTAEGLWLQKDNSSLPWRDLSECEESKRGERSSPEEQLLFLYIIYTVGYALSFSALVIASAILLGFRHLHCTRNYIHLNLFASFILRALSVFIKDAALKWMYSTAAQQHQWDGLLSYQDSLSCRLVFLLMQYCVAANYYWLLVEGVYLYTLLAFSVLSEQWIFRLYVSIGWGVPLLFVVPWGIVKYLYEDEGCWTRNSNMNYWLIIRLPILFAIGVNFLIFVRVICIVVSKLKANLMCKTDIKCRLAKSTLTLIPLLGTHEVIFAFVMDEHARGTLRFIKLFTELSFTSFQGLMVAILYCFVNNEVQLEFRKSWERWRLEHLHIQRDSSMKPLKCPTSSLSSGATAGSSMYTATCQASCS
# Procedure, shortened: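 HEK293 cells stably co-expressing a cAMP-responsive luciferase reporter and a hypersensitive GLP-1R were plated 12 h at 37 °C and exposed to compounds for 4-6 hr at 37 °C, 5% CO2. Luminescence was read 12 min after adding detection reagent.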
# [12] = qHTS of Nrf2 Activators: LOPAC Validation (AID 624149)
# Procedure, shortened: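 AREc32 cells carrying an ARE-driven firefly luciferase were grown overnight in OPTI-MEM with 5% FBS, then exposed to compounds for 24 hr at 37 deg C. Luciferase signal was read after 30 min with Steady-Glo at RT.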
# [13] = HTS Assay for Allosteric Antagonists of the Human D2 Dopamine Receptor: Hit Validation in HTRF (AID 624455);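 further: stable D1 dopamine receptor cell line scored for blocking the D1 response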
# Procedure, shortened: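 Hits were examined in an HTRF assay using cells stably expressing the D1 dopamine receptor, scoring inhibition of the D1-mediated response. The preceding primary screen tracked calcium flux after an EC80 dopamine addition in force-coupled, inducible Hek293 Trex D2 cells.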
# [14] = target: Arylsulfatase A (Homo sapiens) (UniProt P15289); experiment: qHTS screen for enhancers of Arylsulfatase A (ASA1): LOPAC Validation Assay (AID 720538)
# Chain of Arylsulfatase A (Homo sapiens) (P15289 whole entry, looked up): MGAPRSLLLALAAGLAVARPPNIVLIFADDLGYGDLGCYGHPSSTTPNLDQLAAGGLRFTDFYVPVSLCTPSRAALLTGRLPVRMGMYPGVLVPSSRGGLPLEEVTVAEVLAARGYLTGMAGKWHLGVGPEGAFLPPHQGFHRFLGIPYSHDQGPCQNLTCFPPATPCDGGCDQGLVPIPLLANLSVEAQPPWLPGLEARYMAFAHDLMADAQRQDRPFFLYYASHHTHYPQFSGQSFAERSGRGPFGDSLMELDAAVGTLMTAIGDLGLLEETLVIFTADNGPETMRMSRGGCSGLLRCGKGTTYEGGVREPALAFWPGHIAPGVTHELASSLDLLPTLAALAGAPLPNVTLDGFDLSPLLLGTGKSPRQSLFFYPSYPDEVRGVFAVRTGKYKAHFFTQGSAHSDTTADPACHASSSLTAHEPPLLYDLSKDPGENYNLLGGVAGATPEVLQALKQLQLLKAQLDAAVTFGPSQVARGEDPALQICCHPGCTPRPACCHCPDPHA
# Procedure, shortened: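 Cell-based enhancement test: residual ASA activity in SV40-transformed I179S patient fibroblasts is measured by pNCS turnover (0.5mM final, 14h, room temperature) following 48h compound incubation; higher fluorescence indicates activation.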
# [15] = qHTS for compounds that reverse cellular toxicity of Amyloid beta (A-beta) peptide in yeast: LOPAC Validation Assay (AID 720559)
# Procedure, shortened: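 Here, A-beta-toxic yeast grow with test compounds at 30 C for 48 hr before optical density at 600 nm is recorded; data are normalized against DMSO and the FeCl3-clioquinol control.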
# [16] = qHTS for Activators of Parkin Expression: LOPAC Validation Assay (NLuc Reporter) (AID 720572)
# Procedure, shortened: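 Neuronal line stably carrying a FLuc/NLuc coincidence reporter under the Parkin promoter, seeded 24 h, then dosed in 7-point series for 24 h at 37 C. NLuc luminescence read after FLuc; normalized to DMSO and positive control (100%).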
# [17] = target: Hexokinase-4 (Homo sapiens) + Glucokinase regulatory protein (Homo sapiens) (UniProt P35557+Q14397); experiment: qHTS assay for inhibitors of recombinant human GCK-GKRP interaction: Diaphorase-coupled assay (AID 743205)
# Chain of Hexokinase-4 (Homo sapiens) + Glucokinase regulatory protein (Homo sapiens) (P35557 whole entry, looked up): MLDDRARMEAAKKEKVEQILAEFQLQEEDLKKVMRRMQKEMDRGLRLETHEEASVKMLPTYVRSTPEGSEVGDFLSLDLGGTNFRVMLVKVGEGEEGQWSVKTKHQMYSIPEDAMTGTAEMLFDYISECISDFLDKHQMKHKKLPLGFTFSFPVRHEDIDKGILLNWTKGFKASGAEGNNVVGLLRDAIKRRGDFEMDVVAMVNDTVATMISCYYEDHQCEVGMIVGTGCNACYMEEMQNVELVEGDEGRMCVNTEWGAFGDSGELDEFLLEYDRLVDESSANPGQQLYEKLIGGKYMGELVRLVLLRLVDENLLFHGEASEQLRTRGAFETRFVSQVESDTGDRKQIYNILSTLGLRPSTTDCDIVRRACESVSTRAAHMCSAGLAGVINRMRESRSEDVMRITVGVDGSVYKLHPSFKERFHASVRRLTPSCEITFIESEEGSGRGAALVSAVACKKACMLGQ
# Chain of Hexokinase-4 (Homo sapiens) + Glucokinase regulatory protein (Homo sapiens) (Q14397 whole entry, looked up): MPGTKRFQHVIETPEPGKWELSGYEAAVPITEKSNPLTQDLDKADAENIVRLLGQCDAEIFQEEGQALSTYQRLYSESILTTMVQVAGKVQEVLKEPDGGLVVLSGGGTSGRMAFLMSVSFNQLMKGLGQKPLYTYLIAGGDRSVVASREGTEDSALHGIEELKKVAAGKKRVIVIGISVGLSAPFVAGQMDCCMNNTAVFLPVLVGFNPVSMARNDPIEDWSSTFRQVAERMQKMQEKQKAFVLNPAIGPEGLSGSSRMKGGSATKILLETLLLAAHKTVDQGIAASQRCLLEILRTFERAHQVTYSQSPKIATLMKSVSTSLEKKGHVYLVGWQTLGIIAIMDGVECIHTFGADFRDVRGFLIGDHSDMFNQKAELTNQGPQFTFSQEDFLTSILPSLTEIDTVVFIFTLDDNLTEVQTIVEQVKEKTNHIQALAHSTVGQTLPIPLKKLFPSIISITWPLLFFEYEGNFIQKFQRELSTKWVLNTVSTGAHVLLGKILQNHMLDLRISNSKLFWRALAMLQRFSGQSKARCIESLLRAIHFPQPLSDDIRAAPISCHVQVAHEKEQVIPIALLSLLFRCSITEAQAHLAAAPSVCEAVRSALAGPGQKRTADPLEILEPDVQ
# Procedure, shortened: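 Signal derives from resorufin generated by diaphorase, linked to GCK turnover of glucose (5 mM) and ATP (0.4 mM). Enzyme complex was added after a 20-minute compound preincubation and monitored for 30 minutes.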
compound,measurement,setting,value
Cc1cccc(/C=C/c2ccccc2)n1,outcome,[1],inactive
same,viability change,[1],-2.71%
same,outcome,[2],inactive
same,outcome,[3],inactive
same,Potency,[4],inactive
same,Potency,[5],inactive
same,Potency,[6],inactive
same,Potency,[7],inactive
same,Potency,[8],inactive
same,Potency,[9],inactive
same,outcome,[10],inactive
same,outcome,[11],inactive
same,outcome,[12],inactive
same,outcome,[13],inactive
same,Potency,[14],inactive
same,outcome,[15],inactive
same,outcome,[16],inactive
same,outcome,[17],inactive
